Where “and” joins values, the source holds several entries; their conditions need not be identical. Equal values may be shown once. This is part of a sample that, as a whole, favours compounds with a hit. Of some 83,000 tested, about 20% had one in any assay.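 Testing used 96-well plates and a 48-hour single-concentration exposure. Example: -40 means 40% of the starting cells died.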 Calls of active or inactive are those of the source. Rule for the calls: active = growth percent below 10; inactive = the rest.

The experiment concerns MDA-MB-468 breast. Put plainly: NCI-60 one-dose screen, 48 h (100 = growth as untreated, 0 = no growth, -100 = all killed). To be noted: 10 µM unless noted.
Turning to `Cc1sc2nc(N3CCCCC3)[nH]c(=O)c2c1C`, the growth was 96.6% (inactive).
Regarding `Cc1ccc2ccc3ccc(C)nc3c2n1.Cc1ccc2ccc3ccc(C)nc3c2n1.Oc1c(Cl)cc(Cl)c2ccc(CN3CCCCC3)nc12.[Ru]`, the growth is -80% (active).
To `CCN(CCC#N)c1ccccc1` belongs 118% (inactive); to `CC(C)C1=NOC(=O)C1=Cc1cn(-c2ccccc2)nc1-c1ccc(Cl)cc1`, 86.7% (inactive); to `O=C(CO[N+](=O)[O-])Nc1ccc(C(=O)/C=C/c2ccc(Cl)cc2)cc1`, 48.7% (inactive).
Under `CCCCCCCC/C=C/CCCCCCCC1=NCC[N+]1(CCO)CCO` stands 23% (inactive); under `CC(C)C(C)(C)c1ccc(O)cc1`, 91.1% (inactive).
Under `O=C(N/N=C(\CS(=O)(=O)c1ccccc1)c1cc2cc(Br)ccc2oc1=O)c1ccccc1` stands 109% (inactive); under `c1ccc2c(-c3nc(-c4c[nH]c5ncccc45)cs3)c[nH]c2c1`, 108% (inactive).
On to `COc1cc2nccc(Oc3ccc(NC(=O)C4(C(=O)Nc5ccc(F)cc5)CC4)cc3)c2cc1OC(=O)c1ccc(N)cc1`, for which the growth was 59.3% (inactive).
For `Nc1ccc2cc3ccc(N)cc3nc2c1`, the growth was 112% (inactive) and -42% (active).
Under `Fc1cnccc1-c1nc2ccc3[nH]ncc3c2c2c1CCCC2` stands 1.78% (active).
Take `CCN=c1cc2sc3cc(NCC)c(C)cc3nc-2cc1C`: the growth was 30.7% (inactive).
Turning to `Cc1cccc(NC(=O)Cn2cc(CN3CCN(c4ccnc5cc(Cl)ccc45)CC3)nn2)c1`, the growth is 90.2% (inactive).
As for `CCOC(=O)c1c(C)nc2c(c1N)/C(=C/c1ccc(OC)cc1)C(=O)N2Cc1ccc(F)cc1`, the growth was -16.4% (active).

For the origin of these results see PubChem BioAssay (NCI).
